From PubChem BioAssay (Tox21)
Values joined by “and” are separate entries in the source; they are usually repeats but may differ in a detail not shown here. Equal values may be shown once. Inconclusive results are not listed. Active and inactive are the calls of the source. Unless noted, the call rests on the fitted dose curve; in most records, active means well fitted curve in the direction sought with a large enough effect in the repeat runs; inconclusive means weak or mixed curves; inactive means no such curve, though single readings can be large; an effect the other way counts as inactive or inconclusive.

Legend:
[1] = qHTS assay to identify small molecule agonists of the RXR signaling pathway - cell viability counter screen (AID 1159529); further: nearly all actives have a fitted effect of over 50% in size; further: potency means the concentration at half of the fitted maximal effect
Summary of the method: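 Tox21 10K compounds were tested for cytotoxicity against GeneBLAzer RXR-alpha HEK 293T cells grown in 2% charcoal-stripped FBS. Exposure lasted 16 hr at 37 C, 5% CO2; viability read by CellTiter-Glo luminescence.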

[2] = qHTS assay to identify small molecule antagonists of the retinoic acid receptor (RAR) signaling pathway (AID 1159552; further: nearly all actives have a fitted effect of over 50% in size; further: potency means the concentration at half of the fitted maximal effect)
Summary of the method: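 Overnight-plated C3RL4 reporter cells get compound, then retinol to 1 uM final; plates sit 6 hr at 37 C, 5% CO2. A luciferase reagent is added and light output recorded after 30 min at room temperature.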

[3] = qHTS assay to identify small molecule antagonists of the estrogen related receptor (ERR) signaling pathway from Tox21 library - cell viability counter screen (AID 1224834); further: nearly all actives have a fitted effect of over 30% in size; further: potency means the concentration at half of the fitted maximal effect
Summary of the method: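 ERR reporter cells were plated 6 h before compound addition, then exposed to test compounds in DMSO for 17.5 h at 37 C. Viability was read as CellTiter-Fluor fluorescence after a 30-minute incubation at 37 C.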

[4] = target: Luciferin 4-monooxygenase (Photinus pyralis) (UniProt P08659); experiment: qHTS assay to identify small molecule inhibitors of firefly luciferase (AID 1224835); further: nearly all actives have a fitted effect of over 25% in size; further: potency means the concentration at half of the fitted maximal effect
Sequence of Luciferin 4-monooxygenase (Photinus pyralis) (P08659 whole entry, looked up): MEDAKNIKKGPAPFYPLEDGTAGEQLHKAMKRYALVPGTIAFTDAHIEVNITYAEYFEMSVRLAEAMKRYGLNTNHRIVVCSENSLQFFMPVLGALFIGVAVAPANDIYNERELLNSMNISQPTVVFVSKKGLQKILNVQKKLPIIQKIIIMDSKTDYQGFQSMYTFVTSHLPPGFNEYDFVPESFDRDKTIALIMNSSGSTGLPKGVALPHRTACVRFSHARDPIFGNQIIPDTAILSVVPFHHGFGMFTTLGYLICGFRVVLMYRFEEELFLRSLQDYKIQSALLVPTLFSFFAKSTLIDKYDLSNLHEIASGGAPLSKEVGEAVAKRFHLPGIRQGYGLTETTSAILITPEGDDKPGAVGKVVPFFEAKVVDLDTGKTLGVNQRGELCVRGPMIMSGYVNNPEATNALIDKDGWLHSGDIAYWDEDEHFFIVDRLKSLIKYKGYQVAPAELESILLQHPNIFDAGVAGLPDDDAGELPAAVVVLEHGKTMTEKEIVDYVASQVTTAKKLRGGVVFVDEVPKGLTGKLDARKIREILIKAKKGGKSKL
Summary of the method: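 Inhibition of purified Photinus luciferase is measured by luminescence. Substrate levels (D-luciferin, ATP) sit at their KM values. Each compound is tested in a concentration series.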

[5] = qHTS assay to identify small molecule agonists of the constitutive androstane receptor (CAR) signaling pathway - cell viability counter screen (AID 1224836); further: nearly all actives have a fitted effect of over 45% in size; further: potency means the concentration at half of the fitted maximal effect
Summary of the method: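 Fluorescence from CellTiter-Fluor indicates live cells after 23 h exposure. The human hepatoma line expresses hCAR and a CYP2B6-2.2kb reporter. Incubation medium contains 0.75 uM PK11195 (final).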

[6] = qHTS assay to identify small molecule antagonists of the constitutive androstane receptor (CAR) signaling pathway - cell viability counter screen (AID 1224837); further: nearly all actives have a fitted effect of over 45% in size; further: potency means the concentration at half of the fitted maximal effect
Summary of the method: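 HepG2 cells stably expressing hCAR and a CYP2B6-2.2kb reporter were plated and pre-incubated 4 hr at 37 C/5% CO2, then given compounds at 15 concentrations plus 50 nM CITCO (final). After 23 hr, viability was read by CellTiter-Fluor fluorescence.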

[7] = target: Nuclear receptor subfamily 1 group I member 3 (Homo sapiens) (UniProt Q14994); experiment: qHTS assay to identify small molecule agonists of the constitutive androstane receptor (CAR) signaling pathway (AID 1224839); further: nearly all actives have a fitted effect of over 15% in size; further: potency means the concentration at half of the fitted maximal effect;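 on activation: HepG2 cells stably carrying human CAR and a CYP2B6 luciferase reporter; series mostly up to about 92 µM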
Sequence of Nuclear receptor subfamily 1 group I member 3 (Homo sapiens) (Q14994 whole entry, looked up): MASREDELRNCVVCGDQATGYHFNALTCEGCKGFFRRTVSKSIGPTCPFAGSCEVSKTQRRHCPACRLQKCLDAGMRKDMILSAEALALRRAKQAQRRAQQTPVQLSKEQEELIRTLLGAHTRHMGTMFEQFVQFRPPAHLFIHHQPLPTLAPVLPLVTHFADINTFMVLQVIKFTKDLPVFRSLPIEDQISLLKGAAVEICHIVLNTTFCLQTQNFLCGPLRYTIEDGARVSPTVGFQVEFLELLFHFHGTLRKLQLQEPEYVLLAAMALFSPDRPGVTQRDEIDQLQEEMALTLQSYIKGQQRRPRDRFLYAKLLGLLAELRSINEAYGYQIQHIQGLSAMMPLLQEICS
Summary of the method: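 Stable hCAR/CYP2B6-2.2kb HepG2 line in DMEM with 10% FBS; compounds (15 concentrations) and 0.75 uM PK11195 final, 24 h at 37 C/5% CO2, then ONE-Glo luminescence after 30 min.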

[8] = qHTS assay to identify small molecule antagonists of the estrogen related receptor signaling pathway with the pleiotropic PPARgamma coactivator (PGC) from Tox21 10K library - cell viability counter screen (AID 1224840; active means well fitted cell-killing curve with a large enough effect in the repeat runs, not every such curve was filed as active; further: nearly all actives have a fitted effect of over 40% in size; further: potency means the concentration at half of the fitted maximal effect)
Summary of the method: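 PGC/ERR cells were seeded at 2,000 cells/well and left 6 hours at 37 C/5% CO2 before pin-tool addition of compounds in DMSO. After 17.5 hours at 37 C, CellTiter-Fluor was added and fluorescence read 30 minutes later.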

[9] = qHTS assay to identify small molecule antagonists of the estrogen related receptor signaling pathway with the pleiotropic PPARgamma coactivator (PGC) from Tox21 10K library (AID 1224841; call rule not given here; further: actives are mostly falling curves and most rising ones were filed inactive; nearly all actives have a fitted effect of over 50% in size; further: potency means the concentration at half of the fitted maximal effect)
Summary of the method: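 PGC/ERR reporter cells were seeded at 2,000 cells/well and held 6 hours at 37 C/5% CO2 before pin-tool addition of compounds in DMSO. After 18 hours at 37 C, One-Glo was added and luminescence read after 30 minutes at room temperature.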

[10] = qHTS assay to identify small molecule agonists of the estrogen related receptor signaling pathway with the pleiotropic PPARgamma coactivator (PGC) from Tox21 10K library (AID 1224842); further: nearly all actives have a fitted effect of over 15% in size
Summary of the method: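 Luminescence from One-Glo (30 min, room temperature) measured after PGC/ERR cells had 18 h at 37 C with pinned compound (23 nL in DMSO). Cells had been seeded at 2,000 per well and pre-incubated 6 h.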

[11] = target: Thyrotropin receptor (Homo sapiens) (UniProt P16473); experiment: qHTS assay to identify small molecule agonists of the thyroid stimulating hormone receptor (TSHR) signaling pathway (AID 1224843; calls by dose curve; further: nearly all actives have a fitted effect of over 45% in size; further: potency means the concentration at half of the fitted maximal effect)
Sequence of Thyrotropin receptor (Homo sapiens) (P16473 whole entry, looked up): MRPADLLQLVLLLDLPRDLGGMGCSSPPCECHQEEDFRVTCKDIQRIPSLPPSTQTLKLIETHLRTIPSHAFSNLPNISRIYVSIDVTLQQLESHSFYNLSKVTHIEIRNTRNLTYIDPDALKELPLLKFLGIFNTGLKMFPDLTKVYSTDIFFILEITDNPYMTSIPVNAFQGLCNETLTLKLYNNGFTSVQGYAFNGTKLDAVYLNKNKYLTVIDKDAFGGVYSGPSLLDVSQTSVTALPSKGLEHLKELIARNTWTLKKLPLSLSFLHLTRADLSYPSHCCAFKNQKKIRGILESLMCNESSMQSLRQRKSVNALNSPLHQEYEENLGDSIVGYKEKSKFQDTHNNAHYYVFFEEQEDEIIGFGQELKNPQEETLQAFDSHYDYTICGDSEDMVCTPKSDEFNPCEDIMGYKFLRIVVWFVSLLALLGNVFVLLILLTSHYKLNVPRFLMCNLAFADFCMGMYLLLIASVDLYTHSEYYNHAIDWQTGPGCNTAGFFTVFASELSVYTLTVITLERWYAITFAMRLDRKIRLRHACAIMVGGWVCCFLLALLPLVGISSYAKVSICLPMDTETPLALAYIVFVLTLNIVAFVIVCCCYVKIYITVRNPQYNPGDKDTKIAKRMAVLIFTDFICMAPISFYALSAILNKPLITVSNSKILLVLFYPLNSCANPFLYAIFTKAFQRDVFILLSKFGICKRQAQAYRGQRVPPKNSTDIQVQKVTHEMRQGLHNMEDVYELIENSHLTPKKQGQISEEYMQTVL
Summary of the method: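 HEK293 cells stably bearing the thyrotropin receptor were plated at 800 cells/well and challenged with compound (30 min, RT). Accumulated cAMP was quantified via cAMP-d2 competing for cryptate-tagged antibody.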

[12] = qHTS assay to identify small molecule agonists of the retinoic acid receptor (RAR) signaling pathway (AID 1159553); further: potency means the concentration at half of the fitted maximal effect
Summary of the method: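 C3RL4 cells carrying a RARE luciferase reporter were plated overnight at 37 C, then exposed to compounds in DMSO for 6 hr at 37 C and 5% CO2. Luminescence was read 30 min after luciferase reagent addition at room temperature.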

[13] = target: Nuclear receptor subfamily 1 group I member 3 (Homo sapiens) (UniProt Q14994); experiment: qHTS assay to identify small molecule antagonists of the constitutive androstane receptor (CAR) signaling pathway (AID 1224838); further: nearly all actives have a fitted effect of over 40% in size; further: potency means the concentration at half of the fitted maximal effect
Summary of the method: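 HepG2 cells stably co-transfected with hCAR and a CYP2B6-2.2kb luciferase reporter were seeded 4 h before compound addition at 15 concentrations. Cells were stimulated with 50 nM CITCO (final) for 24 h at 37 C; luciferase luminescence was then read.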

[14] = qHTS assay to identify small molecule antagonists of the estrogen related receptor (ERR) signaling pathway - cell viability counter screen (AID 1224818); further: potency means the concentration at half of the fitted maximal effect;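 further: viability measured after 17.5 h of compound exposure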
Summary of the method: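 ERR reporter cells plated 6 h at 37 C/5% CO2, then compounds in DMSO pin-transferred and incubated 17.5 h at 37 C. Viability read as CellTiter-Fluor fluorescence after 30 min at 37 C.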

[15] = qHTS assay to identify small molecule agonists of the estrogen related receptor (ERR) signaling pathway (AID 1224820)
Summary of the method: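 ERR reporter cells (NTP line) plated 2,000/well, incubated 6 h at 37 C/5% CO2, then pinned with compounds in DMSO and held 18 h at 37 C. One-Glo added; luminescence read after 30 min at room temperature.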

[16] = qHTS assay to identify small molecule antagonists of the estrogen related receptor signaling pathway with the pleiotropic PPARgamma coactivator (PGC) cell viability counter screen (AID 1224822; further: potency means the concentration at half of the fitted maximal effect)
Summary of the method: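 PGC/ERR cells were seeded at 2,000 cells/well, rested 6 h at 37 C/5% CO2, then given compounds in DMSO by pin tool and incubated 17.5 h at 37 C. Viability came from CellTiter-Fluor fluorescence after 30 min.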

[17] = qHTS assay to identify small molecule agonists of the estrogen related receptor signaling pathway with the pleiotropic PPARgamma coactivator (PGC) (AID 1224823)
Summary of the method: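 PGC/ERR reporter cells were seeded, rested 6 h at 37 C/5% CO2, then exposed to compounds in DMSO by pin transfer for 18 h at 37 C. Luciferase activity was read as luminescence after One-Glo reagent and 30 min at room temperature.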

[18] = qHTS assay to identify small molecule antagonists of the estrogen related receptor (ERR) signaling pathway (AID 1224819;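 further: luminescence from an ERR-driven luciferase reporter measured with One-Glo reagent; series mostly up to about 46 µM; nearly all actives have a fitted effect of over 50% in size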)
Summary of the method: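 ERR reporter cells were plated at 2,000 cells/well and left 6 h at 37 C/5% CO2 before pin-tool transfer of compounds in DMSO. After 18 h at 37 C, One-Glo was added and luminescence was read 30 min later at room temperature.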

[19] = test system: estrogen-related receptor alpha (ERRalpha) with PGC-1alpha coactivator, human; experiment: qHTS assay to identify small molecule antagonists of the estrogen related receptor signaling pathway with the pleiotropic PPARgamma coactivator (PGC) (AID 1224821; calls by dose curve)
Summary of the method: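 Cells engineered for PGC/ERR signalling (line from NTP) were plated 6 h at 37 C/5% CO2, then exposed to DMSO-dissolved compound for 18 h at 37 C. Luciferase activity was read by One-Glo luminescence after 30 min at room temperature.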
On the % scale 0 is the no-effect control and ±100 the full control effect.

CC(C)(C)NC(=O)[C@@H]1C[C@@H]2CCCC[C@@H]2CN1C[C@@H](O)[C@H](Cc1ccccc1)NC(=O)[C@H](CC(N)=O)NC(=O)c1ccc2ccccc2n1
active: Potency [1] 24.9 µM | Potency [2] 55.2 µM | Potency [3] 24.7 µM | Potency [5] 31 µM | Potency [6] 24.7 µM | Potency [8] 31 µM | Potency [9] 27.7 µM | Potency [11] 27.7 µM
inactive: Potency [4] | Potency [7] | Potency [10]

[O-][n+]1ccccc1SSc1cccc[n+]1[O-]
active: Potency [1] 0.165 µM | Potency [2] 0.092 µM | Potency [3] 0.366 µM | Potency [4] 0.425 µM | Potency [5] 0.92 µM | Potency [6] 0.206 µM | Potency [9] 1.64 µM
inactive: activation [10] -33.7% [at 19 µM] | activation [11] 15.2% [at 19 µM]

CCCCCCCCOc1ccccc1C(=O)Nc1ccc(C(=O)OCC[N+](C)(CC)CC)cc1
active: Potency [1] 10.7 µM
inactive: Potency [12] | Potency [4] | Potency [5] | Potency [6] | Potency [13] | Potency [7] | Potency [8]

Cc1[nH]cnc1C[C@H]1CCc2c(C)c3ccccc3n2C1=O
active: Potency [1] 19 µM | Potency [3] 47.4 µM | Potency [13] 59.6 µM | Potency [9] 23.7 µM
inactive: Potency [12] | Potency [4] | Potency [7] | Potency [10] | Potency [11]

Oc1ccc(Cl)cc1Sc1cc(Cl)ccc1O
inactive: Potency [12] | Potency [4] | Potency [7] | Potency [10]
active: Potency [1] 43.6 µM | Potency [2] 26.6 µM | Potency [3] 30.6 µM and 26.6 µM | Potency [13] 68.5 µM | Potency [9] 13.7 µM and 10.6 µM

N=C1N=C(N)c2cc3ccccc3cc21
active: Potency [1] 49 µM | Potency [2] 43.3 µM | Potency [14] 25.3 µM | Potency [16] 20.9 µM | Potency [3] 27.3 µM | Potency [5] 24.3 µM | Potency [8] 27.3 µM | Potency [11] 6.86 µM
inactive: outcome [15] | outcome [17] | Potency [4] | Potency [9]

CCCCCCCCCOC(=O)c1ccc(O)cc1
active: Potency [1] 24.2 µM | Potency [3] 53.7 µM | Potency [4] 70 µM
inactive: Potency [2] | Potency [12] | Potency [5] | Potency [13] | Potency [7] | Potency [9]

CCCCCCCCCCCC(=O)NCCCN(C)C
inactive: Potency [4]
active: Potency [1] 15.5 µM | Potency [2] 54.5 µM | Potency [5] 61.1 µM | Potency [8] 61.1 µM

CCCCCCCCCCCCCCCCCC[N+](C)(C)C
active: Potency [1] 24.6 µM | Potency [2] 54.6 µM | Potency [3] 61.3 µM | Potency [9] 54.6 µM
inactive: Potency [4] | Potency [7] | Potency [10]

CS(=O)(=O)CCNCc1ccc(-c2ccc3ncnc(Nc4ccc(OCc5cccc(F)c5)c(Cl)c4)c3c2)o1
active: Potency [1] 16.9 µM | Potency [3] 6.68 µM | Potency [8] 33.5 µM
inactive: Potency [12] | Potency [4] | Potency [13] | Potency [7] | Potency [10] | Potency [11]

CCCCC(CC)COC(=O)c1ccccc1C(=O)O (stereo not given)
inactive: Potency [1] | Potency [14] | Potency [18] | outcome [15] | Potency [19] | Potency [16] | outcome [17] | Potency [3] | Potency [4] | Potency [5] | Potency [6] | Potency [7] | Potency [8] | Potency [10]

O=Cc1cc(O)ccc1Br
active: Potency [4] 57.2 µM
inactive: Potency [1] | Potency [2] | Potency [3] | Potency [5] | Potency [6] | Potency [8]

CC(C)(C)C1CCC(CC2=C(O)c3ccccc3C(=O)C2=O)CC1 (stereo not given)
inactive: Potency [1] | Potency [12] | Potency [3] | Potency [4] | Potency [13] | Potency [10] | Potency [11]

O=c1cc(-c2ccc(O)cc2)oc2cc(O)cc(O)c12
inactive: Potency [1] | Potency [2] | Potency [13] | Potency [11]
active: Potency [12] 1.56 µM | Potency [3] 49.2 µM and 30.6 µM | Potency [4] 10.2 µM and 7.96 µM | Potency [5] 55.2 µM | Potency [7] 24.7 µM and 61.1 µM
